Results filed as inconclusive are left out. Unmarked numbers belong to inactive results. Calls of active or inactive are those of the source. Calls come from the whole dose curve; as a rule, active = well fitted curve in the direction sought with a large enough effect in the repeat runs; inconclusive = weak or mixed curves; inactive = no such curve, though single readings can be large; an effect the other way counts as inactive or inconclusive.
% is set by controls: 0 for no effect and ±100 for the full control effect; potency is the fitted concentration of half-maximal effect.

Nuclear receptor subfamily 1 group I member 2 (Rattus norvegicus), sequence (Q9R1A7 whole entry, looked up): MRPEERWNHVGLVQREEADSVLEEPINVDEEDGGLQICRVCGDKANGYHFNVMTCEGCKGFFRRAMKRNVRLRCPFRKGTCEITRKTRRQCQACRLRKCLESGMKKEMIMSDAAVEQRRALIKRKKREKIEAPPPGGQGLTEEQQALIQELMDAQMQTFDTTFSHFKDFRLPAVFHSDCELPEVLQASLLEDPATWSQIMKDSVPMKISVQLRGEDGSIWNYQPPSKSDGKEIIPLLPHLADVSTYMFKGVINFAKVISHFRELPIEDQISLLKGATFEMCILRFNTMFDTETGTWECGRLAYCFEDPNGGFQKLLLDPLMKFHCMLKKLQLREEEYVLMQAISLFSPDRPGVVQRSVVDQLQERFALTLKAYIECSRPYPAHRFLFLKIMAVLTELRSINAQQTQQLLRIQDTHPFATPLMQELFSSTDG

The first test has as its target Nuclear receptor subfamily 1 group I member 2 (Rattus norvegicus) (UniProt Q9R1A7). Briefly: Rat pregnane X receptor (rPXR) activation by small molecules, qHTS assay (AID 1346983). Note: nearly all actives have a fitted effect of over 20% in size. Particulars: rPXR luciferase reporter cells, One-Glo luminescence, 24 h; max activation: hits give high values. In a few lines: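 Cell-based rPXR luciferase reporter assay, 2,000 cells per well, rested 5hr at 37 C before compound addition in DMSO, then 24 hr at 37 C. One-Glo reagent was added and luminescence read after 30 min at room temperature.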
Take `Cc1cc(/C=C/c2ccc3cc(N(C)C)ccc3[n+]2C)c(C)n1-c1ccccc1`: the max activation was -14%.
Still for that read-out and setting: the same measure for `CC(=O)c1ccc2c(c1)N(CCCN1CCN(CCO)CC1)c1ccccc1S2`: -12.2%; for `O=C1CSC2(CCN(CCCN3c4ccccc4Sc4ccc(Cl)cc43)CC2)N1`: 2.22%.
For the compound `N#Cc1ccc2c(c1)N(CCCN1CCC(O)CC1)c1ccccc1S2`, the max activation is -1.43%.
With `O=C(CCCN1CCC(C(=O)c2ccc(F)cc2)CC1)c1ccc(F)cc1`, the max activation was 4%.
`C=C1C(=C/C=C2\CCC[C@]3(C)[C@@H]([C@H](C)CCCC(C)(C)O)CC[C@@H]23)C[C@@H](O)C[C@@H]1O`: the max activation is 0.618%.
On to `CN(C)CCCN1c2ccccc2C(C)(C)c2ccccc21`, for which the max activation was -1.25%.
On the same count and under the same terms, the same measure for `O=C(O)c1c(Cl)c(Cl)c(Cl)c(Cl)c1-c1c2cc(I)c(=O)c(I)c-2oc2c(I)c(O)c(I)cc12`: -7.42%.
As for `CCN(CC)CCOc1ccc(-c2nc3cc(Cl)ccc3s2)cc1`, the Potency is 0.794 µM (active).
On to `CN1CCC(CN2c3ccccc3Sc3ccccc32)C1` (stereo unspecified), for which the max activation is -2.87%.
Take `CN(C)CC/C=C1/c2ccccc2CSc2ccccc21`: the max activation is -3.65%.
For the compound `CCc1ccc2c(c1)N(CC(C)CN(C)C)c1ccccc1S2` (stereo unspecified), the max activation is 1.61%.
Still for that read-out and setting: the same measure for `CC(CN(C)C)CN1c2ccccc2Sc2ccc(C(F)(F)F)cc21` (stereo unspecified): 2.66%; for `CN1CCCC(CN2c3ccccc3Sc3ccccc32)C1` (stereo unspecified): -5.65%.

The target of the next test is Nuclear receptor subfamily 1 group I member 2 (Homo sapiens) (UniProt O75469). Nature of the test: CYP3A4 induction through human pregnane X receptor (PXR) by small molecules, qHTS assay (AID 1346984). Note: nearly all actives have a fitted effect of over 40% in size. Particulars: DPX-2 HepG2 PXR, CYP3A4-luciferin luminescence, 24 h; series mostly up to 46.1 µM; activation: at the top concentration. An outline of the steps:
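Induction measured in HepG2-based DPX-2 cells co-expressing human PXR and a CYP3A4 promoter-driven luciferase. After a 24-hour compound exposure, cells received CYP3A4 luciferin substrate at 3uM final for 3 hours, and light output was then recorded.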
For orientation: In qHTS, concentration-response curves come from the screen itself.
For `C=C[C@]1(C)C[C@@H](OC(=O)CSC(C)(C)CNC(=O)[C@H](N)C(C)C)[C@]2(C)[C@H](C)CC[C@]3(CCC(=O)[C@H]32)[C@@H](C)[C@@H]1O`, the “activation” value was -6.51%.
Still for that read-out and setting: the same measure for `CCCCC(=O)OCC(=O)[C@]1(O)Cc2c(O)c3c(c(O)c2[C@@H](O[C@H]2C[C@H](NC(=O)C(F)(F)F)[C@H](O)[C@H](C)O2)C1)C(=O)c1c(OC)cccc1C3=O`: -36.4%; for `O=C1CSC2(CCN(CCCN3c4ccccc4Sc4ccc(Cl)cc43)CC2)N1`: -4.27%.
With `C=C1C(=C/C=C2\CCC[C@]3(C)[C@@H]([C@H](C)CCCC(C)(C)O)CC[C@@H]23)C[C@@H](O)C[C@@H]1O`, the “activation” value is -11.7%.
Regarding `CN(C)CCCN1c2ccccc2C(C)(C)c2ccccc21`, the Potency is 31.6 µM (active).
As for `CN1CCC(CN2c3ccccc3Sc3ccccc32)C1` (stereo unspecified), the Potency is 0.891 µM (active).
Take `CCc1ccc2c(c1)N(CC(C)CN(C)C)c1ccccc1S2` (stereo unspecified): the Potency was 12.6 µM (active).
For `c1ccc2c(c1)Sc1ccccc1N2CCN1CCCC1`, the Potency was 10 µM (active).
As to `C=C[C@]1(C)C[C@@H](OC(=O)CSCCN(CC)CC)[C@]2(C)[C@H](C)CC[C@]3(CCC(=O)[C@H]32)[C@@H](C)[C@@H]1O`, the “activation” value was -1.97%.
As for `CN1CCCC(CN2c3ccccc3Sc3ccccc32)C1` (stereo unspecified), the Potency is 25.1 µM (active).

The target is the same in another test. Nature of the test: Human pregnane X receptor (PXR) activation by small molecules, qHTS assay (AID 1346985). Note: nearly all actives have a fitted effect of over 40% in size. As to conditions: DPX-2 HepG2 CYP3A4-luciferase, 24 h; series mostly up to 38.3 µM; activation: at the top concentration. In a few lines:
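DPX-2 cells (HepG2 co-transfected with a PXR response element and a CYP3A4-promoter luciferase construct) were seeded at 2,000 per well, rested 5 hr at 37C, then exposed to DMSO-dissolved compounds for 24 hr. Activation was read as luciferase luminescence.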
For the compound `C=C[C@]1(C)C[C@@H](OC(=O)CSC(C)(C)CNC(=O)[C@H](N)C(C)C)[C@]2(C)[C@H](C)CC[C@]3(CCC(=O)[C@H]32)[C@@H](C)[C@@H]1O`, the Potency was 8.91 µM (active).
`Cc1cc(/C=C/c2ccc3cc(N(C)C)ccc3[n+]2C)c(C)n1-c1ccccc1`: the “activation” value is -14.9% [at 17.1 µM].
On the same count and under the same terms, the same measure for `CCCCC(=O)OCC(=O)[C@]1(O)Cc2c(O)c3c(c(O)c2[C@@H](O[C@H]2C[C@H](NC(=O)C(F)(F)F)[C@H](O)[C@H](C)O2)C1)C(=O)c1c(OC)cccc1C3=O`: -0.469%; for `CC(=O)c1ccc2c(c1)N(CCCN1CCN(CCO)CC1)c1ccccc1S2`: 21.1%.
In the case of `O=C(CCCN1CCC(C(=O)c2ccc(F)cc2)CC1)c1ccc(F)cc1`, the Potency was 15.8 µM (active).
Consider `O=C(O)c1c(Cl)c(Cl)c(Cl)c(Cl)c1-c1c2cc(I)c(=O)c(I)c-2oc2c(I)c(O)c(I)cc12`, for which the “activation” value is 17.3%.
Regarding `CCN(CC)CCOc1ccc(-c2nc3cc(Cl)ccc3s2)cc1`, the Potency is 10 µM (active).
Take `CN(C)CC/C=C1/c2ccccc2CSc2ccccc21`: the “activation” value is 16.1% [at 17.1 µM].
Turning to `CC(CN(C)C)CN1c2ccccc2Sc2ccc(C(F)(F)F)cc21` (stereo unspecified), the Potency is 25.1 µM (active).
On the same count and under the same terms, the same measure for `CC(C)(C)C1(O)CCN2CC3c4ccccc4CCc4cccc(c43)C2C1` (stereo unspecified): 14.1 µM (active); for `c1ccc2c(c1)Sc1ccccc1N2CCN1CCCC1`: 25.1 µM (active); for `C=C[C@]1(C)C[C@@H](OC(=O)CSCCN(CC)CC)[C@]2(C)[C@H](C)CC[C@]3(CCC(=O)[C@H]32)[C@@H](C)[C@@H]1O`: 15.8 µM (active).

The values above are taken from PubChem BioAssay (Tox21).
